Only some compounds are listed: those with a hit (about 1.7% of all), similar ones and a draw of the others.
PLK1 PBD inh = blocks phosphopeptide binding to human Plk1 polo box domain; inhibition, %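 (tested at about 20 µM)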; AID 693; hit rate 0.13% among 97,000; Plk1 PBD phosphopeptide binding, fluorescence polarization; in the data active = inhibition above about 34%, passing the limit was not always enough
Target sequence (P53350 whole entry, looked up, the tested form may be a part): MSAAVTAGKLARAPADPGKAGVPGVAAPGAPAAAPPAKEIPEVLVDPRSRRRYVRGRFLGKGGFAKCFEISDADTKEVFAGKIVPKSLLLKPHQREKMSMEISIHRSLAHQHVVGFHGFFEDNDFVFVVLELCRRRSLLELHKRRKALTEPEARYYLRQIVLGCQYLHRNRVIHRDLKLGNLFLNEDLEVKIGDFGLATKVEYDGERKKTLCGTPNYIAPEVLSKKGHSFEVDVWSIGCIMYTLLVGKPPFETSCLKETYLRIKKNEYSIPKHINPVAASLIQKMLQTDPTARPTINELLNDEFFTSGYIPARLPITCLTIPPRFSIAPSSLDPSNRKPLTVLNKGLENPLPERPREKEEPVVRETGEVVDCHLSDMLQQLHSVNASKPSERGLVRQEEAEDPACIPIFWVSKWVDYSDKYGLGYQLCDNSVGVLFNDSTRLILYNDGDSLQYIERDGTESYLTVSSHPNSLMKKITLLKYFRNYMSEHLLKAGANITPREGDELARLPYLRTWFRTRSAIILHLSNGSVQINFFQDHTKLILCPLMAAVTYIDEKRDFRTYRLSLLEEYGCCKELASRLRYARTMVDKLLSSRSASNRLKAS
EphB4 ephrin blk = EphB4-ephrin-B2 interaction antagonism. P54760. EphB4 LBD / TNYL-RAW-Alexa532 peptide, fluorescence polarization. inhibition, % at 7 µM. hit rate 0.15% among 97,000;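 active = inhibition above the screen-wide mean inhibition plus 3 SD, cut at about 15% in these data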;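 also: 0% = DMSO wells and 100% = excess unlabeled TNYL-RAW peptide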
PTPN22 act = activators of human LYP (PTPN22) phosphatase. AID 697. hit rate 0.11% among 96,000. Q9Y2R2. activation, % at 2 µM. recombinant LYP, DiFMUP fluorescence; 0 = plate median, 100 = signal doubled;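 active = activation at 2 µM above a set limit, the mean plus 5 SD, cut at about 37% in these data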
PTPN22 inh 2 = inhibitors of human LYP (PTPN22) phosphatase | Q9Y2R2 | hit rate 0.21% among 96,000 | inhibition, % at 2 µM | recombinant LYP catalytic domain, DiFMUP fluorescence;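 active = inhibition at 2 µM at or above a set limit, the screen mean plus 3 SD, cut at about 24% in these data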;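 also: 0% = DMSO with enzyme and 100% = enzyme fully blocked by orthovanadate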
PLK1 kinase inh = PLK1 (human) kinase inhibition. AID 619. P53350. hit rate 0.53% among 97,000. recombinant PLK1 kinase, TR-FRET peptide phosphorylation. inhibition, % at 10 µM;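 active = inhibition of 50% or more in the single-concentration screen; inactive = inhibition below 50%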;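 also: 0% = DMSO max control and 100% = H-89 dihydrochloride min control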
FAK inh = inhibitors of human focal adhesion kinase. Q05397. biochemical FAK kinase activity assay. inhibition, %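 (tested at 7 µM)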. hit rate 0.84% among 97,000. AID 727;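 also: 0% = DMSO and 100% = reference compound high control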
LYP act confirm = LYP (PTPN22) phosphatase activation confirmation. shares compounds with PTPN22 act. Recombinant LYP, DIFMUP fluorescence; zero set by plate's median compound well. activation, % at 2 µM. 100 tested, under 10 active; call rule not given here
FAK inh conf = confirmation of human focal adhesion kinase (FAK) inhibitors | AID 794 | hit rate 28% among 750 | shares compounds with FAK inh | inhibition, % at 7 µM | FAK kinase biochemical inhibition assay
* marks the source's active call; other numbers are inactive results; x = no result given. Rule as the data show it, unless noted: active = inhibition above about 19%; inactive = the rest.

SMILES	PLK1 PBD inh	EphB4 ephrin blk	PTPN22 act	PTPN22 inh 2	PLK1 kinase inh	FAK inh	LYP act confirm	others
O=C(NCc1ccco1)C1CCCN(S(=O)(=O)c2cccc3cccnc23)C1 (centres undefined)	-9.5	0.7	-1.6	-1.3	-10.9	-1.0	x
COc1ccc(-c2nn3c(-c4ccccc4)nnc3s2)cc1	-5.2	4.6	-2.3	1.7	-12.0	0.7	x
COc1ccc(Cl)c(Cn2c(NCCCO)nc3c2c(=O)n(C)c(=O)n3C)c1	-26.0	-5.5	-2.0	1.7	-23.4	1.3	x
N#Cc1ccccc1/C=N/Nc1nc(-c2ccccc2)c2cc(Cl)ccc2n1	-4.0	5.3	-16.6	20.0	-11.4	50.1*	x	FAK inh conf=34.2*
CCOc1ccc(CCNS(=O)(=O)c2cccc3nsnc23)cc1OCC	2.0	-2.6	-3.8	3.4	-9.8	2.1	x
NS(=O)(=O)c1ccc(NC(=O)Cn2ncc3c2-c2ccccc2OC3)cc1	-1.8	-0.9	-10.6	8.0	-0.3	3.4	x
OCCOc1ccc(C2=NCCO2)cc1	-0.8	0.8	37.5*	-38.7	-10.8	-2.5	-1.4
C=CCn1c(SCC(=O)c2cc(C)n(C(C)COC)c2C)nc2sc(C)c(C)c2c1=O (centres undefined)	27.9	1.4	-10.4	14.0	-7.9	5.3	x
CCCc1nn(C)c2c1C(c1ccncc1)C(C#N)=C(N)O2 (centres undefined)	-26.2	-7.0	56.7*	-57.0	2.4	-2.0	-1.9
O=C(CCCC1=NS(=O)(=O)c2ccccc2N1)N1CCN(c2ccccc2)CC1	-17.5	-1.9	39.5*	-41.2	2.7	3.4	3.4
CCc1onc(C)c1C(=O)Nc1cc(C)ccc1OC	14.9	-7.7	40.0*	-44.2	-14.3	-0.4	-3.7
CCOC(=O)c1c(NC(=O)c2ccccc2Br)sc2c1CCc1ccccc1-2	-14.7	-0.5	2.1	0.0	-37.3	2.5	x
CCSC1=NC2(CCCCC2)Nc2sc3c(c21)CCCC3	31.5	6.6	-4.4	5.5	-12.4	0.4	x
COc1ccccc1NC(=O)Cc1noc(CSc2nnc(C)s2)n1	2.2	-5.1	45.6*	-50.4	8.4	-0.5	-2.3
COc1ccc2oc(=O)c(-c3nnc(NCc4ccco4)s3)cc2c1	-24.4	11.3	-21.1	21.9	-0.7	20.8*	x	FAK inh conf=4.9
CCn1cc(C(=O)NCc2ccccc2)c(=O)c2cc(F)c(N3CCN(C(=O)c4ccco4)CC3)cc21	-12.1	-6.5	11.2	-8.3	-3.3	-1.4	x
Cc1cccc(NC(=O)NCc2ccc3c(c2)cc(C)n3C)c1	1.9	5.1	-6.3	3.5	-23.6	22.1*	x	FAK inh conf=-7.0
CCOC(=O)c1cccc(NC(=O)C2CCN(S(=O)(=O)c3cccs3)CC2)c1	-19.2	-1.3	16.3	-14.4	-26.2	-0.1	x
COc1ccc(Nc2c(C)cccc2C)cc1	-36.1	1.1	38.6*	-39.7	-15.3	3.4	-1.3
CCOc1cc(S(=O)(=O)NCc2ccccn2)ccc1Cl	2.2	-4.9	37.4*	-39.1	-11.8	1.0	-6.3
CCN(CC)CCNc1nc(-c2ccccc2)c2c(c1C#N)CC(C)(C)OC2	3.0	2.4	5.7	-6.1	-0.4	1.8	x
Fc1ccc(Sc2nc(-c3ccccc3)nnc2C(F)(F)F)cc1	-13.7	-1.5	0.2	3.1	2.9	-10.8	x
Cn1c(=O)c2sccc2n2c(CCCC(=O)NCc3ccc4c(c3)OCO4)nnc12	-2.5	-0.2	-3.7	7.1	-2.9	-3.5	x
N#Cc1cnn2c1nc(N1CCOCC1)c1ccccc12	17.4	4.7	4.9	-4.3	-11.3	50.7*	x	FAK inh conf=26.0*
NC(=O)c1nc(N2CCOCC2)nc(N2CCOCC2)n1	-6.3	-4.0	40.6*	-42.5	-6.5	1.8	5.5
Cc1ccc(NC(=O)C2CCCN2C(=O)Oc2ccccc2)cc1 (centres undefined)	14.5	-8.7	39.3*	-43.6	-0.9	0.5	1.4
CC(=O)N1c2c(cc(Br)cc2S(=O)(=O)NCC2COc3ccccc3O2)CC1C (centres undefined)	9.8	-6.3	38.1*	-33.3	-8.0	-1.0	-3.3
Cc1ccc(-c2[nH]nc(N)c2N=Nc2cccc(Cl)c2C)cc1	7.8	-3.8	-9.2	12.9	-6.0	3.3	x
COc1cc(OC)cc(C(=O)NC2=NCCS2)c1	-13.8	-2.1	-0.2	2.6	-1.9	0.4	x
